Laboratory results reported in PubChem BioAssay AID1851 (National Center for Advancing Translational Sciences (NCATS), 2009).
Out of some 16,000 compounds screened, about 5,100 (32%) were called active. Inconclusive results (about 25%) are left out. Calls come from the whole dose curve; as a rule, active = well fitted curve in the direction sought with a large enough effect; inconclusive = small, poorly fitted or top-dose-only effect, or effect the other way; inactive = no such curve, though single readings can be large or run the other way. Some of the results follow.

target: Cytochrome P450 3A4 (Homo sapiens) (UniProt P08684); assay: Cytochrome panel assay with activity outcomes; conditions: recombinant CYP, pro-luciferin dealkylation, luminescence, p450-cyp3a4; series mostly up to 57.1 µM; activity, negative = inhibition: at the top concentration
Sequence (P08684 whole entry, looked up): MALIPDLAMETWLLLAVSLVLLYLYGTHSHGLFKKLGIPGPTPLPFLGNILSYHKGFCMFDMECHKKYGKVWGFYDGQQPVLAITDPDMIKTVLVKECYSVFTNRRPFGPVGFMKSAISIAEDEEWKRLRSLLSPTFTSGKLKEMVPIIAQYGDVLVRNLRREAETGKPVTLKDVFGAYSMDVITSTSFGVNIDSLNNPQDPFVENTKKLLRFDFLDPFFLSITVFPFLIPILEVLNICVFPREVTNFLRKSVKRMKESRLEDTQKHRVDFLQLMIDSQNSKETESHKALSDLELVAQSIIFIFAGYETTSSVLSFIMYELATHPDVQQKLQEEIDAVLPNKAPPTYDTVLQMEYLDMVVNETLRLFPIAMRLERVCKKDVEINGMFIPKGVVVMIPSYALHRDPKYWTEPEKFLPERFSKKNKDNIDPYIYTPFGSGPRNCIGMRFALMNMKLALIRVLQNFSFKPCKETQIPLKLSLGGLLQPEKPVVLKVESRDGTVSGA
% is set by controls: 0 for no effect and ±100 for the full control effect.

Question: Which “activity, negative = inhibition” value does the source give for `CC(=O)OC[C@@H]1O[C@H](C/C=N\O[C@@H]2O[C@H](COC(C)=O)[C@@H](OC(C)=O)[C@H](OC(C)=O)[C@H]2OC(C)=O)C=C[C@@H]1OC(C)=O` here?
Answer: -25.4% [at 11.4 µM] (inactive)

Question: For `CCCCSc1nnc(-c2cc3c(C(F)(F)F)nn(C)c3s2)n1C`, which “activity, negative = inhibition” value is on record?
Answer: -20.2% (inactive)

Question: With `C[C@@H](N)[C@@H](C)Cc1ccccc1` as the molecule, how does the activity, negative = inhibition read?
Answer: -8.05% [at 11.4 µM] (inactive)

Question: For `CN(C)/C(CN1CCN(C=O)CC1)=C1\N=C(c2ccccc2)OC1=O`, which “activity, negative = inhibition” value is on record?
Answer: -24.6% (inactive)

Question: How did the AC50 turn out when `COCCNc1nc(-c2cccc(NS(C)(=O)=O)c2)nc2ccccc12` was run?
Answer: 12.6 µM (active)

Question: For `COc1ccc(C2C3=C(CC(C)(C)CC3=O)Oc3ncn(CC(C)C)c(=N)c32)cc1` (centres undefined), which AC50 is on record?
Answer: 12.6 µM (active)

Question: How did the AC50 turn out when `FC(F)(F)c1ccccc1-c1ccc2ncnc(NCc3cccs3)c2c1` was run?
Answer: 5.01 µM (active)

Question: With `Cc1c(S(=O)(=O)O)ccc(N=Nc2c(O)c(C(=O)O)cc3ccccc23)c1Cl` as the molecule, how does the activity, negative = inhibition read?
Answer: 1.31% [at 11.4 µM] (inactive)

Question: With `COCC(=O)Oc1c(S(=O)(=O)c2ccc(C)cc2)c(C)nn1-c1ccccc1` as the molecule, how does the “activity, negative = inhibition” value read?
Answer: -24.1% (inactive)

Question: Which activity, negative = inhibition does the source give for `CO[C@H]1C=CO[C@]2(C)Oc3c(C)c(O)c4c(O)c(c5c(c4c3C2=O)NC2(CCN(CC(C)C)CC2)N=5)=NC(=O)C(C)=CC=C[C@@H](C)[C@@H](O)[C@@H](C)[C@@H](O)[C@@H](C)[C@@H](OC(C)=O)[C@@H]1C` here?
Answer: -16.2% [at 25.6 µM] (inactive)

Question: Which “activity, negative = inhibition” value does the source give for `O=C(N/N=C/c1ccc(O)cc1)c1ccc(COc2cc(Cl)ccc2Cl)o1` here?
Answer: -27.3% [at 2.29 µM] (inactive)

Question: For `COc1ccc(C(=O)NCC(c2ccc(F)cc2)N2CCOCC2)cc1S(=O)(=O)N1CCCC1` (centres undefined), which “activity, negative = inhibition” value is on record?
Answer: 3.78% (inactive)

Question: `Cc1ccc(-n2[nH]c(C)c(C=Nc3ccc4[nH]c(=O)[nH]c4c3)c2=O)cc1C` was tested. Which AC50 did it give?
Answer: 14.1 µM (active)

Question: How did the AC50 turn out when `CCS(=O)(=O)N1CCC[C@H]2CN3CCc4cc(OC)ccc4[C@@H]3C[C@@H]21` was run?
Answer: 5.01 µM (active)

Question: How did the AC50 turn out when `COc1cc(/C=C(/NC(=O)c2ccccc2)C(=O)Nc2ccccc2)c([N+](=O)[O-])cc1OC` was run?
Answer: 0.794 µM (active)

Question: Which AC50 does the source give for `CC(=O)NCCNc1ncncc1-c1ccccc1C(F)(F)F` here?
Answer: 1 µM (active)

Question: For `Clc1ccc(Sc2ccc(/C=N/n3cnnc3)o2)cc1`, which AC50 is on record?
Answer: 1.12 µM (active)

Question: With `Cc1ccc(S(=O)(=O)Oc2ccc(C3C4=C(CCCC4=O)OC4=C3C(=O)CCC4)cc2)cc1` as the molecule, how does the AC50 read?
Answer: 6.31 µM (active)

Question: For `O=c1c2ccc([N+](=O)[O-])c3cccc(c32)c2nc3ccccc3n12`, which AC50 is on record?
Answer: 0.891 µM (active)

Question: How did the AC50 turn out when `CC(C)(C)c1ccc(COC(=O)CNC(=O)CNC(=O)Cc2ccccc2)cc1` was run?
Answer: 12.6 µM (active)

Question: Which AC50 does the source give for `O=C(NCc1ccccn1)C1CC(c2ccc(Cl)c(Cl)c2)=NO1` (centres undefined) here?
Answer: 25.1 µM (active)

Question: With `c1ccc(CNc2ccnc(-c3ccoc3)n2)cc1` as the molecule, how does the AC50 read?
Answer: 10 µM (active)

Question: With `CC(=O)OC[C@H]1O[C@@H](ON=C(C)C)[C@H](OC(C)=O)[C@@H](OC(C)=O)[C@H]1OC(C)=O` as the molecule, how does the activity, negative = inhibition read?
Answer: -17.9% [at 11.4 µM] (inactive)

Question: `C=CC[C@@H]1C=C[C@H](O/N=C\[C@@H](C)[C@H](OCc2ccccc2)C(C)C)[C@H](CO)O1` was tested. Which AC50 did it give?
Answer: 3.98 µM (active)

Question: `Cc1cccc(C)c1OC1(c2ccccc2)OC(=O)c2ccccc21` (centres undefined) was tested. Which AC50 did it give?
Answer: 8.91 µM (active)

Question: For `O=S(=O)(Nc1nc(-c2sccc2Cl)cs1)c1cc(Cl)ccc1Cl`, which AC50 is on record?
Answer: 7.94 µM (active)

Question: `O=C(N/C(=C/c1ccco1)C(=O)N1CCCCCC1)c1cccs1` was tested. Which AC50 did it give?
Answer: 14.1 µM (active)

Question: `CNC(=O)[C@@H]1O[C@@H](n2cnc3c(N)ncnc32)[C@@H](O)[C@H]1O` was tested. Which “activity, negative = inhibition” value did it give?
Answer: 1.94% (inactive)

Question: Which activity, negative = inhibition does the source give for `O=C(Nc1cnn(Cc2ccc(Cl)cc2)c1)c1ccc([N+](=O)[O-])cc1` here?
Answer: -0.424% [at 2.29 µM] (inactive)

Question: With `Cc1ccc(OCC(=O)Nc2ccc(Cl)cc2)c(-n2nc3ccccc3n2)c1` as the molecule, how does the activity, negative = inhibition read?
Answer: -10.5% [at 2.29 µM] (inactive)

Question: How did the activity, negative = inhibition turn out when `CCOc1ccc(OCCOc2ncnc3ccccc23)cc1` was run?
Answer: -3.65% [at 2.29 µM] (inactive)

Question: `C[C@]1(c2ccccc2)O[C@@H]2C[C@@H]3[C@@H]4CCC5=CC(=O)C=C[C@@]5(C)[C@]4(F)[C@H](O)C[C@]3(C)[C@@]2(C(=O)CO)O1` was tested. Which AC50 did it give?
Answer: 3.16 µM (active)

Question: With `N[C@H](CCC(=O)NCC(=O)O)C(=O)O` as the molecule, how does the “activity, negative = inhibition” value read?
Answer: -5.94% (inactive)

Question: For `CN(Cc1cc2ccccc2[nH]c1=O)S(C)(=O)=O`, which activity, negative = inhibition is on record?
Answer: 5.8% [at 11.4 µM] (inactive)

Question: How did the activity, negative = inhibition turn out when `COC(=O)c1cc(=O)[nH]c(=O)[nH]1` was run?
Answer: 0.116% [at 11.4 µM] (inactive)

Question: Which AC50 does the source give for `COc1ccccc1CNc1ccnc(-c2ccoc2)n1` here?
Answer: 2.51 µM (active)

Question: `CCOc1ccc(OCc2ccc(C(=O)NCc3cccnc3)o2)cc1` was tested. Which AC50 did it give?
Answer: 2.82 µM (active)

Question: With `O=C(NNC(=O)c1cccnc1)Nc1cccc2ccccc12` as the molecule, how does the activity, negative = inhibition read?
Answer: 14.6% [at 0.457 µM] (inactive)

Question: How did the activity, negative = inhibition turn out when `O=C(O)C[C@H](NC(=O)CP(=O)(O)O)C(=O)O.[NH-][C@@H]1CCCC[C@@H]1[NH-].[Pt]` was run?
Answer: -3.72% [at 11.4 µM] (inactive)

Question: With `CC1(C)O[C@H]2[C@@H](O1)[C@@H](On1nnc3ccc(Cl)cc31)O[C@@H]2[C@@H]1COC(C)(C)O1` as the molecule, how does the activity, negative = inhibition read?
Answer: -24.7% [at 11.4 µM] (inactive)

Question: Which AC50 does the source give for `CCCCOC(=O)Nc1ccc(C)c(Cl)c1` here?
Answer: inactive

Question: With `CC1(C)S[C@@H]2[C@H](NC(=O)[C@@H](N)c3ccccc3)C(=O)N2[C@H]1C(=O)O[C@H]1OC(=O)c2ccccc21` as the molecule, how does the AC50 read?
Answer: 1.58 µM (active)

Question: `C[C@@]12C[C@H](O)[C@@H]3[C@H](CCC4=CC(=O)CC[C@]43C)[C@H]1CC[C@@H]2c1csc(N)n1` was tested. Which AC50 did it give?
Answer: 2.51 µM (active)

Question: With `C[C@@H]1NCC[C@H](CC(=O)O)[C@H]1CC(=O)O` as the molecule, how does the activity, negative = inhibition read?
Answer: 0.412% [at 11.4 µM] (inactive)

Question: `CN(C)CCCN1c2ccc3ccccc3c2Sc2cccc(Cl)c21` was tested. Which activity, negative = inhibition did it give?
Answer: -11.7% [at 11.4 µM] (inactive)

Question: Which AC50 does the source give for `CC(C)c1ccc(O)c(NC(=O)c2ncn[nH]2)c1` here?
Answer: 10 µM (active)

Question: How did the “activity, negative = inhibition” value turn out when `Cc1ccccc1C(=O)NNC(=O)c1ccoc1C` was run?
Answer: -11.1% (inactive)

Question: How did the “activity, negative = inhibition” value turn out when `CCn1c(=O)c2c(nc3n2CCS3)n(C)c1=O` was run?
Answer: -18.6% (inactive)

Question: Which AC50 does the source give for `COc1ccc(Br)cc1C(=O)Nc1ccc(Cc2ccncc2)cc1` here?
Answer: 0.708 µM (active)

Question: With `C[C@H](O)CO[C@H]1[C@H]2O[C@H]3[C@H](O)[C@@H](O)[C@@H](O[C@H]4[C@H](O)[C@@H](O)[C@@H](O[C@H]5[C@H](O)[C@@H](O)[C@@H](O[C@H]6[C@H](O)[C@@H](OC[C@H](C)O)[C@@H](O[C@H]7[C@H](O)[C@@H](OC[C@H](C)O)[C@@H](O[C@H]8[C@H](O)[C@@H](O)[C@@H](O[C@@H]([C@@H]1O)[C@@H](CO)O2)O[C@@H]8CO)O[C@@H]7CO)O[C@@H]6CO)O[C@@H]5CO)O[C@@H]4CO)O[C@@H]3CO` as the molecule, how does the “activity, negative = inhibition” value read?
Answer: 0.0498% (inactive)

Question: For `COc1ccc(-n2c(=O)c(-c3cccs3)nc3cnc(N4CCNCC4)nc32)cc1`, which AC50 is on record?
Answer: 15.8 µM (active)

Question: `Cc1cc(C)cc(N2C(=O)CC(Sc3nnnn3-c3ccccc3)C2=O)c1` (centres undefined) was tested. Which AC50 did it give?
Answer: 2 µM (active)

Question: How did the “activity, negative = inhibition” value turn out when `Cc1ccc(CONC(=O)/N=C/N(C)C)cc1` was run?
Answer: -12.6% (inactive)

Question: `CC1=NCC[N@@+]1(CCc1ccccc1)Cc1ccccc1` was tested. Which activity, negative = inhibition did it give?
Answer: -18.6% [at 11.4 µM] (inactive)

Question: How did the AC50 turn out when `c1cc(CSSCc2ccncc2)ccn1` was run?
Answer: 2.51 µM (active)

Question: `CC(C)CN1CCC2(CC1)CCN(C(=O)c1cccc(F)c1)CC2` was tested. Which “activity, negative = inhibition” value did it give?
Answer: -18% (inactive)

Question: For `C=CCSc1nc(Oc2ccccc2)c2sccc2n1`, which AC50 is on record?
Answer: 10 µM (active)

Question: For `COc1ccc(CC(=O)NCCN2CCCC2)cc1`, which “activity, negative = inhibition” value is on record?
Answer: 0.907% (inactive)

Question: For `CC1Cc2ccccc2N1C(=O)C1CCCCN1S(=O)(=O)c1ccccc1` (centres undefined), which AC50 is on record?
Answer: 7.94 µM (active)
